Test results taken from PubChem BioAssay (NCI).
The panel holds about 83,000 compounds, 20% with a hit somewhere; the sample as a whole holds those more often.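 The test compound was applied at a single concentration to cells in 96-well plates for 48 hours, and percent growth was recorded.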 A number with no mark means an inactive call. Activity calls are given as the source filed them. The calls were made as follows: active = growth percent below 10; inactive = the rest.

Key:
Experiment in all cases: NCI-60 one-dose screen, 48 h (100 = growth as untreated, 0 = no growth, -100 = all killed)
Settings in all cases: 10 µM unless noted
[1] = tested on: RPMI-8226 leukemia
[2] = tested on: OVCAR-8 ovarian
[3] = tested on: OVCAR-5 ovarian
[4] = tested on: OVCAR-4 ovarian
[5] = tested on: SK-OV-3 ovarian
[6] = tested on: IGROV1 ovarian
[7] = tested on: OVCAR-3 ovarian
[8] = tested on: HS 578T breast
[9] = tested on: NCI/ADR-RES ovarian

| SMILES | growth [1] | growth [2] | growth [3] | growth [4] | growth [5] | growth [6] | growth [7] | growth [8] | growth [9] |
| --- | --- | --- | --- | --- | --- | --- | --- | --- | --- |
| O=C1C(Cl)=C(Cl)C(=O)c2c1nc1n2CCCC1 | 99.3% | 100% | 116% | 117% | 90.8% | 104% | 82.5% | 105% | 93.5% |
| Cn1cc(-c2ccc(-c3cn(C)c4ncccc34)[nH]2)c2cccnc21 | 31.9% | 23.3% | -6.91% (active) | -44.4% (active) | 106% | 73.8% | -36.9% (active) | 45.7% | 76% |
| CC/C(=C(\c1ccccc1)c1ccc(OCCNC)cc1)c1ccccc1 | -40.9% (active) | -49.6% (active) | -85.2% (active) | -67.1% (active) | -53.8% (active) | -93% (active) | -92.1% (active) | -55.6% (active) | -87.3% (active) |
| COc1cc(/C=C2\CN(C(=O)CCN3CCC(=NO)CC3)C/C(=C\c3cc(OC)c(OC)c(OC)c3)C2=O)cc(OC)c1OC | -40.1% (active) | 1.55% (active) | -65.4% (active) | -82.4% (active) | -7.89% (active) | -53.4% (active) | -97.6% (active) | 6.39% (active) | 9.97% (active) |
| O=C(O)c1ccc(=O)[nH]n1 | 107% | 103% | 104% | 113% | 106% | 137% | 115% | 111% | 109% |
| O=C(/C=C/c1cc2ccccc2[nH]c1=O)/C=C/c1cc2ccccc2[nH]c1=O | -16.8% (active) | 4.07% (active) | 15.6% | 38.3% | 8.82% (active) | -23.6% (active) | -58% (active) | 19.9% | 57.2% |
| CCN(CC)CC(C)(C)C(=O)/C=C/c1ccccc1 | 39.4% | 76.6% | 52.4% | 63.3% | 74.8% | 74.1% | 37.7% | 75.5% | 46.8% |
| N=c1c2ccccc2nc2n1CCCCC2 | 105% | 114% | 96.1% | 107% | 112% | 106% | 116% | 95.4% | 105% |
| COc1ccc(-c2cc(C(=O)N=Nc3c(O)[nH]c4ccccc34)no2)cc1 | 96.9% | 103% | 97.7% | 105% | 103% | 102% | 108% | 95.3% | 102% |
| CCN1CCN(Cc2ccc(NC(=O)Nc3nc4ccc(Oc5ccnc(C(=O)NC)c5)cc4s3)cc2C(F)(F)F)CC1 | -22.9% (active) | -18.6% (active) | -40.6% (active) | -64.1% (active) | -2.46% (active) | -12.2% (active) | -74.1% (active) | -38.6% (active) | -12.7% (active) |
| CC(C)CC(CC1=CCC2CC1C2(C)C)C1=C(O)C(C)(C)C(=O)C(C)(C)C1=O (stereo not given) | -26.4% (active) | 5.12% (active) | 22.7% | 32.5% | -12.6% (active) | 39% | 16.2% | 6.67% (active) | 7.18% (active) |
| COc1ccc(-c2cc(-c3cccnc3)nc3sc4c(=O)n(-c5ccc(C)cc5)cnc4c23)cc1OC | 97.6% | 101% | 86.7% | 92.3% | 99.2% | 106% | 98.8% | 87.2% | 103% |
| CC(=O)CC(C)(C)c1ccc(Cl)cc1 | 98.3% | 101% | 95.7% | 93.6% | 107% | 96% | 97.4% | 99.5% | 96.2% |
| CN(C)CC(=O)Nc1ccc(Cn2nnc3c2C(=O)c2nnn(Cc4ccc(NC(=O)CN(C)C)cc4)c2C3=O)cc1 | -34% (active) | -31.6% (active) | -35.7% (active) | -94.9% (active) | -44% (active) | -74.4% (active) | -59.1% (active) | 7.7% (active) | 88.6% |
| COC(=S)SCN(CSC(=S)OC)c1ccc(Cl)cc1 | 73.1% | 91.3% | 97.1% | 87.6% | 91.6% | 95.4% | 104% | 88.4% | 79.1% |
| O=C(/C=C/c1ccc(Cl)cc1)c1ccc(O)c(CN2CCN(c3cc4c(cc3F)c(=O)c(C(=O)O)cn4C3CC3)CC2)c1 | 16.5% | 27.4% | 77.5% | 89.2% | 73.8% | 51.6% | 73.9% | 47% | 65.7% |
| CCCNc1nc(SC)nc(-c2cccc(N)c2)c1C#N | 103% | 99.1% | 101% | 92.4% | 93.7% | 92.2% | 110% | 93.1% | 101% |
| CCOC(=O)C(=Cc1ccccc1F)C(=O)OCC | 93.1% | 105% | 106% | 97% | 106% | 95.2% | 95.2% | 104% | 100% |
| Cc1nn(-c2ccccc2)c2nc(C)n(-c3ccc(Br)cc3)c(=O)c12 | 9.81% (active) | 25.9% | 36.3% | 40.1% | 41.7% | 30.6% | -31.7% (active) | 15% | 3.19% (active) |
| Nc1cc(-c2nc3sccn3c2-c2ccnc(NCCCNS(=O)(=O)c3ccc(F)cc3)n2)ccc1F | 23% | 46.5% | 61% | 55.2% | 73.6% | 39.9% | 79.4% | 77.4% | 47.7% |
| O=S(=O)(Nc1ccc(Cl)cc1Cl)c1ccc(-c2cnc(C3CC3)o2)cc1 | 21.6% | 26.5% | 40.2% | 52.6% | 41.6% | 29.2% | -17.8% (active) | 9.44% (active) | 0.514% (active) |
| CCCCCCCCCCCCNC(=O)[C@H]1CSC(c2ccc(OC)c(F)c2)N1 (stereo not given in full) | -53.3% (active) | -51.1% (active) | -98.6% (active) | -96.6% (active) | -98.1% (active) | -76% (active) | -91.9% (active) | -49.6% (active) | -60.4% (active) |
| CC(C)c1c(C(=O)Nc2ccccc2)c(-c2ccccc2)c(-c2ccc(F)cc2)n1CC[C@@H]1CC=CC(=O)O1 | -25.9% (active) | -19.9% (active) | 57.1% | 19.8% | 31.6% | -27.5% (active) | -73.3% (active) | 18.1% | -1.87% (active) |
| CN(C)CCOc1ccc(-c2nc3ccc(-c4nc5ccc(N6CCN(C)CC6)cc5[nH]4)cc3[nH]2)cc1 | 35.5% | 63.6% | 83% | 68% | 69.5% | 90% | 94.9% | 76.4% | 108% |
| O=C(COc1cccc(/C=C2/Oc3ccccc3C2=O)c1)Nc1nccs1 | -53.2% (active) | 61.8% | 86.6% | 87.5% | 266% | -35% (active) | 220% | 88.6% | 83.3% |
| C=C1CCC2C3(C)COC(C)(C)OC3CCC2(C)C1C/C=C1/C(=O)OCC1OC(C)=O (stereo not given) | -42% (active) | -5.77% (active) | 38.3% | 32.3% | 97.4% | 69.6% | -9.88% (active) | 12% | 51% |
| O=C(CNC1C2CC3CC(C2)CC1C3)Sc1nnc2sc3ccccc3n12 (stereo not given) | 97.3% | 106% | 100% | 87.6% | 94.2% | 104% | 98.2% | 89.5% | 99.2% |
| CCOC(=O)c1c2ncccc2n2c(=O)n(-c3ccc(Cl)cc3)nnc12 | 92.8% | 57.1% | 67.7% | 84.6% | 92.2% | 85.6% | 95.2% | 93.9% | 59.8% |
| CCOC(=O)C(CC)n1c(=O)c2cc(OC)c(OC)cc2c2cnc3[nH]ccc3c21 (stereo not given) | 70.1% | 80% | 63.8% | 93.3% | 58.5% | 19.7% | 76.3% | 41.7% | 73.3% |
| O=C(Cc1ccccc1)c1ccc(Cl)cc1 | 160% | 103% | 83.2% | 107% | 107% | 105% | 111% | 120% | 96.6% |
